We go through eleven molecules from PubChem BioAssay (NCATS).

Assay [1] is described as follows: qHTS profiling of the MIPE4 collection as inhibitors of Plasmodium falciparum (3D7) proliferation (AID 743344).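 Also: scaled between DMSO vehicle wells and 0.29 µM artemisinin as full inhibition.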 The following applies: P. falciparum 3D7 in erythrocytes, SYBR Green DNA fluorescence, 72 h; at 28.5 µM unless noted. A digest of the protocol: (§1)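 Erythrocytes infected with P. falciparum (0.3% parasitemia, 2.5% hematocrit) incubated with compounds 72 h at 37 C, 5% CO2. Lysis with saponin/Triton buffer containing SYBR Green I, overnight at room temperature in the dark; DNA fluorescence (485/535 nm) normalised to 0.29 uM artemisinin and DMSO.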

A short description of assay [2]: qHTS profiling of the MIPE4 collection as inhibitors of Plasmodium falciparum (DD2) proliferation (AID 743345). The following applies: P. falciparum Dd2 in erythrocytes, SYBR Green DNA, 72 h; at 28.5 µM unless noted. A digest of the protocol: as §1
A general note: Quantitative high-throughput screening tests each substance at several concentrations.

Assay [3] is described as follows: qHTS profiling of the MIPE4 collection as inhibitors of Plasmodium falciparum (DD2) proliferation (Rep 2) (AID 743346). The following applies: P. falciparum Dd2 in erythrocytes, SYBR Green DNA, 72 h; at 28.5 µM unless noted. A digest of the protocol: as §1
Assay [4] is described as follows: qHTS profiling of the MIPE4 collection as inhibitors of Plasmodium falciparum (HB3) proliferation (AID 743347).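 Also: plate controls were DMSO vehicle wells for no effect and artemisinin wells for full effect.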 The following applies: P. falciparum HB3 in erythrocytes, SYBR Green DNA, 72 h; at 28.5 µM unless noted. A digest of the protocol: as §1
Assay [5] is described as follows: High-throughput drug toxicity screening in the BPDCN cell line Gen2.2 (AID 1224824).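 Also: cells exposed to compounds for 48 h before reading.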 Conditions: Gen2.2 BPDCN cells; at 45.8 µM (top of the series) unless noted. A digest of the protocol: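 Gen2.2 cells (500/well) in phenol red-free RPMI with 10% FBS were exposed to compounds for 48 h at 37 °C, 5% CO2. Viability was read by CellTiter-Glo luminescence and normalized to DMSO (100%) and 9.2 uM bortezomib (0%).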

Assay [6] is described as follows: High-throughput drug toxicity screening in the BPDCN cell line Cal-1 (AID 1224825). The following applies: Cal-1 BPDCN cell viability, qHTS; at 45.8 µM (top of the series) unless noted. The procedure, abridged: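 500 Cal-1 cells/well, RPMI + glutamine + 10% FBS (phenol red-free); cpd added by pin tool; 48 h, 37C, 5% CO2; CTG 15 min RT, lumi read. Normalised: DMSO 100%, bortezomib 9.2 uM 0%.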

Assay [7] can be described thus: qHTS assay for measurement of the activity of small molecule inhibitors on Zika virus induced Caspase-3 activity in human iPSC derived neural progenitor cells (hNPCs) (AID 1224857; active = well fitted inhibition curve with a large enough effect; also: % of control where 0% means no effect; nearly all actives have a fitted effect of over 65% in size). The procedure, abridged: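 After overnight (16–20 h) culture at 350 cells/well, hNPCs get compound, then ZIKV 2 FFU/cell one hour later. Six hours on, Caspase-Glo 3/7 is added and luminescence measured.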

The nature of assay [8]: qHTS assay for measurement of the activity of small molecule inhibitors on Zika virus induced Caspase-3 activity in human astrocytoma cells (AID 1224859; active = well fitted inhibition curve with a large enough effect;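 also: plate controls were ZIKV-infected untreated cells for no effect and uninfected cells for full effect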). The procedure, abridged: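 Inhibition of Zika-induced caspase-3/7 activity: SNB-19 cells, 1 h compound pretreatment, ZIKV 2 FFU/cell for 6 h at 37 C, Caspase-Glo luminescence read-out.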

Molecules are shown by their SMILES. Records with an inconclusive call do not appear. Active and inactive are the calls of the source. Unless noted, no rule for the calls is given here.

`CNC(=O)c1ccc2cc(C3(O)CCn4cncc43)ccc2c1` (stereo unspecified) gave a parasite growth, % of DMSO control in assay [1] of 84.5%. This molecule also displayed a parasite growth remaining, % of DMSO control (lower = more inhibition) in assay [2] of 86.6%. In assay [3], the parasite growth, % of control (lower = inhibition) was determined as 74.8%. For the same molecule, in assay [4], the growth, % of control was found to be 55%. In assay [5], the cell viability, % of control (lower = more cytotoxic) came out at 82.2%. This molecule also yielded a viability (% of control) in assay [6] of 94.8%. In addition, the Potency entry in assay [7] and in assay [8] was “inactive” in each case.

For `Cc1ccn(-c2ccc(-c3ncco3)cc2)c(=O)c1-c1ccc2nc(N)ncc2c1`, the parasite growth, % of DMSO control in assay [1] stood at 21.1%. For the same molecule, in assay [2], the parasite growth remaining, % of DMSO control (lower = more inhibition) was 78.6%. Further, the parasite growth, % of control (lower = inhibition) in assay [3] is 56.7%. For the same molecule, the growth, % of control in assay [4] worked out at 72.3%. The cell viability, % of control (lower = more cytotoxic) in assay [5] amounted to 316%. This molecule also returned a viability (% of control) in assay [6] of 62.2%. For the same molecule, the Potency result in assay [7] and in assay [8] was “inactive” in each case.

In assay [1], `Cc1ccc(C(C)(O)c2nc3ccccc3s2)c(C)c1` (stereo unspecified) yielded a parasite growth, % of DMSO control of 61.8%. The same molecule yielded a parasite growth remaining, % of DMSO control (lower = more inhibition) in assay [2] of 90.2%. In addition, the parasite growth, % of control (lower = inhibition) in assay [3] came out at 88.7%. Besides, the growth, % of control in assay [4] worked out at 95.9%. Moreover, the cell viability, % of control (lower = more cytotoxic) in assay [5] amounted to 129%. Also, the viability (% of control) in assay [6] came out at 6.97%. Moreover, the Potency result in assay [7] and in assay [8] was “inactive” throughout.

Turning to `CN(C)Cc1cccc(N=C(c2ccccc2)c2c(O)[nH]c3cc(C(=O)N(C)C)ccc23)c1`, in assay [1], the parasite growth, % of DMSO control is 16.4%. In assay [2], this molecule yielded a parasite growth remaining, % of DMSO control (lower = more inhibition) of 30.5%. In addition, the parasite growth, % of control (lower = inhibition) in assay [3] was found to be 12.9%. This molecule also yielded a growth, % of control in assay [4] of 36.3%. In assay [5], the cell viability, % of control (lower = more cytotoxic) came to 6.16%. This molecule also yielded a viability (% of control) in assay [6] of 6.94%. For the same molecule, the Potency result in assay [7] and in assay [8] was “inactive” each time.

Consider `COc1cccc([C@@H](C)NCCCc2ccccc2Cl)c1`, for which the parasite growth, % of DMSO control in assay [1] came to 6.27%. Further, the parasite growth remaining, % of DMSO control (lower = more inhibition) in assay [2] came out at 78.7%. For the same molecule, in assay [3], the parasite growth, % of control (lower = inhibition) came out at 13.3%. Besides, the growth, % of control in assay [4] turned out to be 7.8%. The cell viability, % of control (lower = more cytotoxic) in assay [5] was 172%. The viability (% of control) in assay [6] worked out at 66.2%. Moreover, the Potency entry in assay [7] and in assay [8] was “inactive” in each case.

In assay [1], `C=C1C(=O)OC(CCCCCCCC)C1C(=O)O` (stereo unspecified) registered a parasite growth, % of DMSO control of 50.6%. In addition, the parasite growth remaining, % of DMSO control (lower = more inhibition) in assay [2] is 76.2%. For the same molecule, the parasite growth, % of control (lower = inhibition) in assay [3] turned out to be 62.9%. This molecule came in with a growth, % of control in assay [4] of 61.5%. In addition, the cell viability, % of control (lower = more cytotoxic) in assay [5] was 15.6%. Also, in assay [6], the viability (% of control) came out at 98%. In addition, the Potency result in assay [7] and in assay [8] was “inactive” in each case.

For the molecule `N[C@@]1(C(=O)O)CS(=O)(=O)[C@H]2[C@H](C(=O)O)[C@H]21`, in assay [1], the parasite growth, % of DMSO control was 57.1%. Besides, the parasite growth remaining, % of DMSO control (lower = more inhibition) in assay [2] was found to be 88.4%. For the same molecule, the parasite growth, % of control (lower = inhibition) in assay [3] turned out to be 112%. For the same molecule, in assay [5], the cell viability, % of control (lower = more cytotoxic) is 78.4%. The molecule further showed a viability (% of control) in assay [6] of 76%. Also, the Potency result in assay [7] and in assay [8] was “inactive” in each case.

With `NC(=O)c1cccc(-c2cc(Nc3ccc(OC(F)(F)F)cc3)ncn2)c1`, the parasite growth, % of DMSO control in assay [1] worked out at 12.3%. In addition, the parasite growth remaining, % of DMSO control (lower = more inhibition) in assay [2] was found to be 63.7%. For the same molecule, in assay [3], the parasite growth, % of control (lower = inhibition) was determined as 23%. This molecule also came in with a growth, % of control in assay [4] of 8.8%. For the same molecule, the cell viability, % of control (lower = more cytotoxic) in assay [5] was found to be 370%. The same molecule displayed a viability (% of control) in assay [6] of 77.2%. Also, the Potency result in assay [7] and in assay [8] was “inactive” throughout.

`COCCOC(=O)C1=C(C)NC2=C(C(=O)CC(c3ccccc3OC)C2)C1c1cccc(O)c1` (stereo unspecified) displayed a parasite growth, % of DMSO control in assay [1] of 11.6%. Also, the parasite growth remaining, % of DMSO control (lower = more inhibition) in assay [2] is 9.83%. Also, the parasite growth, % of control (lower = inhibition) in assay [3] turned out to be 51.8%. The molecule also registered a growth, % of control in assay [4] of 17.6%. Further, the cell viability, % of control (lower = more cytotoxic) in assay [5] was determined as 4.78%. Further, the viability (% of control) in assay [6] came to 5.74%. The Potency result in assay [7] and in assay [8] was “inactive” in each case.

In the case of `Oc1ccc(C2CCN(c3ccnc4ccccc34)CC2)cc1O`, the parasite growth, % of DMSO control in assay [1] was 6.17%. The molecule further displayed a parasite growth remaining, % of DMSO control (lower = more inhibition) in assay [2] of 13.2%. Further, in assay [3], the parasite growth, % of control (lower = inhibition) was determined as 11.6%. The same molecule displayed a growth, % of control in assay [4] of 3.95%. Besides, in assay [5], the cell viability, % of control (lower = more cytotoxic) stood at 31%. Also, the viability (% of control) in assay [6] is 5.01%. Further, the Potency entry in assay [7] and in assay [8] was “inactive” throughout.

In assay [1], `COc1ccc(Cc2ccc(NC(N)=O)cc2)cc1-c1cccc(Cl)c1` returned a parasite growth, % of DMSO control of 61.7%. Moreover, in assay [2], the parasite growth remaining, % of DMSO control (lower = more inhibition) came out at 89.9%. The parasite growth, % of control (lower = inhibition) in assay [3] is 38.4%. Moreover, the cell viability, % of control (lower = more cytotoxic) in assay [5] came to 234%. The molecule further had a viability (% of control) in assay [6] of 91.3%. Further, the Potency entry in assay [7] and in assay [8] was “inactive” in each case.
